Only some compounds are listed: those with a hit (about 14% of all), similar ones and a draw of the others.
LmPK inhibitor: blocks Leishmania mexicana pyruvate kinase activity. Q27686. purified LmPK, Kinase-Glo ATP luminescence, 1 h. Potency, µM (doses to about 57.5 µM), inactives show top-dose activity change, negative = inhibition, hits mostly inhibitors. hit rate 0.37% among 290,000. AID 1721; also: potency is read from the fitted curve at half-maximal effect; % is scaled to controls: 0 for no effect and ±100 for the full control effect
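Purified LmPK (0.1 nM) with 0.5 mM PEP and 0.1 mM ADP in imidazole buffer pH 7.2 with MgCl2/KCl, 1 h at room temperature. ATP formed was read by luciferase luminescence and normalized to no-enzyme and uninhibited controls.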
Giardia FBPA inh: Giardia lamblia aldolase inhibition | purified Giardia FBPA | AID 2451 | Potency, µM (highest dose often 59.6 µM), for inactives: at the top dose activity, negative = inhibition, hits mostly inhibitors | hit rate 0.71% among 290,000 | A8B2U2; also: potency is read from the fitted curve at half-maximal effect; % is scaled to controls: 0 for no effect and ±100 for the full control effect; nearly all actives have a fitted effect of over 55% in size
Target sequence (A8B2U2 whole entry, looked up): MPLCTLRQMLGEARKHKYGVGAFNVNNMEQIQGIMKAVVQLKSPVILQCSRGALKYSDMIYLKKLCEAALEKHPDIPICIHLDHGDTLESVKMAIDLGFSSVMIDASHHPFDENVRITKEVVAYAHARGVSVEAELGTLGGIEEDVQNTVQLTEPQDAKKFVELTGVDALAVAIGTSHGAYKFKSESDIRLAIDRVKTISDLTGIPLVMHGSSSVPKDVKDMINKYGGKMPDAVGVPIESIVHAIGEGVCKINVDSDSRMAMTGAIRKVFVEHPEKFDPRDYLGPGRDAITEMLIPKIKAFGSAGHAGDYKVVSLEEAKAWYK
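Giardia FBPA (40 nM reagent) was preincubated 10 min at RT with compound (up to 57.5 uM final), then substrate plus GAPDH/TPI/NAD/arsenate coupling system with diaphorase/resazurin was added; resorufin fluorescence (525/598 nm) was read after 20 min.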
Cycloheximide cs: counter-screen hit for Shiga toxin inhibitors, cycloheximide. hit rate 12% among 300,000. cell reporter, cycloheximide protein synthesis inhibition counterscreen. max response, %. AID 2314; in the data active = max response mostly above about 13%, no sharp cut-off; inactive = mostly below about 14%; also: read at 38.3 µM for the half of the compounds with a filed dose; 0% is about no effect
NS1 function inh: blocks influenza NS1 protein function; hit rate 0.4% among 270,000; Potency, µM (top dose mostly 46.1 µM), for inactives: at the highest dose activity, positive = more growth; calls by dose curve; also: potency is read from the fitted curve at half-maximal effect; actives are rising curves; nearly all actives have a fitted effect of over 50% in size
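A cell-based growth assay was used: compounds that relieve NS1-induced slow growth of budding yeast raise OD600. Assay medium was yeast nitrogen base with ammonium sulphate and -URA supplement, pH 6.0, with 2% galactose.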
Shiga inhibitor: blocks Shiga toxin action in Vero cells; Vero cells, Shiga toxin protein synthesis inhibition reporter; inhibition, % at 38.7 µM; hit rate 9.2% among 290,000; AID 2315; in the data active = inhibition mostly above about 28%, no sharp cut-off; inactive = mostly below about 43%; also: 0% is about no effect
Active calls of the source: *; i = inactive; u = inconclusive; x = no result shown; + = active, no number; [ ] = dose if it differs, or a comment. Unless noted, calls follow the shape of the dose curve; as a rule, active = well fitted curve in the direction sought with a large enough effect; inconclusive = small, poorly fitted or top-dose-only effect, or another doubt; inactive = no such curve, though single readings can be large; an effect the other way counts as inactive or inconclusive.

SMILES	LmPK inhibitor	Giardia FBPA inh	Cycloheximide cs	NS1 function inh	Shiga inhibitor
CCCCC[C@]12Cc3ccccc3C(O1)c1c(cc(C)oc1=O)O2	-5%[11.5 µM]	9%[12.9 µM]	0	0%	i
CCc1ccc(NC(=O)Nc2cccs2)cc1	-7%	-7%	20*	-68%	56*
C=C(Cl)COc1ccc2c(C)cc(=O)oc2c1	-1%	0%	23*	-17%	+
O=C(COC(=O)c1ccccc1C(=O)c1ccc(Cl)c([N+](=O)[O-])c1)NC1CC1	-5%	-10%	17	x	10
CCCCNC(=O)C1CC(c2cccc([N+](=O)[O-])c2)=NO1 (stereo unspecified)	-8%	2%	25*	5%	83*
CCOc1ccccc1NC(=O)c1ccccc1-c1nc(-c2ccccc2)no1	3%	3%	27*	-45%	37
C=CCNc1oc(-c2cccs2)nc1C#N	-1%	-7%	19*	2%	51*
Cn1cc(C(=O)N2CCN(c3cccc(Cl)c3)CC2)c(=O)c2cc(S(=O)(=O)N3CCOCC3)ccc21	-3%	11%	-1	-5%	-3
COc1ccc2c(c1)O/C(=C\c1ccccc1C)C2=O	-9%	0%	31*	-4%	66*
COc1ccc(OCC(=O)OC2CCCN(C)C2)cc1 (stereo unspecified)	-4%	-7%	1	0%	17
Cc1ccc(C(=O)Nc2cnc3ccccc3c2)cc1	u	-5%	-10	-9%	-28
C=CCNc1ncnc2c1[nH]c1ccccc12	-5%	-14%	10*	-15%	13
CC1Sc2ccc(S(=O)(=O)N(C)Cc3ccccc3)cc2NC1=O (stereo unspecified)	-12%	x	-8	-21%	-6
c1ccc(CSc2nnc(Cc3ccccn3)o2)cc1	-3%	-1%	25*	2%	46
CSc1ncnc2c1ncn2[C@@H]1O[C@@H](CO)[C@H](O)O[C@@H]1O	x	x	x	6%	x
CCCOc1ccc(C(=O)NC(=S)Nc2nc(C)c(C(=O)N(C)C)s2)cc1	-1%	u	-4	3%	-10
Nc1ccc2c(c1)COC2=O	0%	4%	34*	x	83*
CCc1nonc1NC(=O)c1oc2ccc(F)cc2c1C	7%	-5%	18*	0%	31
CN(C)C(=O)Oc1ccc(-c2cn3cc(Cl)ccc3n2)cc1	13µM*	-18%	50*	-9%	55*
CCOC(=O)c1ccc(NC(=S)NCc2ccccc2)cc1	-1%	-2%	12*	-13%	21
Cc1cc2ccc3ccccc3c2cc1CN(C)C	-4%	-28%	33*	-5%	60*
CCn1cnc2sc(C(=O)Nc3ccc4c(c3)OCO4)c(C)c2c1=O	-19%	-5%	38*	1%	94*
COc1ccc(C(=O)Nn2c(CC(C)C)nc3cc(Cl)ccc3c2=O)c(OC)c1	-1%	7%	-1	18%	-6
CCc1nnc(NC(=O)COc2ccccc2[N+](=O)[O-])s1	5%	-5%	10*	0%	18
CCCCC/C=C\C/C=C\C/C=C\CCCCC(N)=O	x	2%	x	x	x
SMILES	LmPK inhibitor	Giardia FBPA inh	Cycloheximide cs	NS1 function inh	Shiga inhibitor
Nc1nc(-c2cccs2)cs1	-1%	x	34*	-4%	69
Cc1ccc(S(=O)(=O)Nc2ccc(Cl)cn2)cc1C	-4%	-9%	3	9%	3
Cn1c(-c2ccc(-c3ccccc3)cc2)c[nH]c1=S	-11%	4%	31*	-47%	69*
Cc1cc(=O)oc2cc(OCC(=O)NC3CCCC3)ccc12	0%	-19%	-3	-2%	-4
COc1ccc(NC(=O)Nc2ccc3nccnc3c2)cc1	-14%	-9%	22*	-6%	80
CCN1CCc2nc(NC(=O)Cc3ccc4c(c3)OCCO4)sc2C1	1%	-13%	8	0%	17
COc1ccccc1NC(=O)NCCc1c[nH]c2ccccc12	-2%	-8%	-2	-1%	8
Cc1ccc([N+](=O)[O-])cc1NC(=O)c1c(-c2ccccc2)noc1C	1%	x	-3	1%	-31
O=C(O)CCC(=O)Nc1cccc(-c2nc3ccccc3o2)c1	1%	7%	0	8%	5
C=C1CC[C@@H]2O[C@@]2(C)CC[C@H]2[C@H]1CC2(C)C	x	12%	x	x	x
COC(=O)c1sc(NC(=S)NC(=O)c2ccccc2)nc1C	-4%	-18%	26*	-4%	-9
CCOC(=O)N1CCN(S(=O)(=O)N2CCCC(C(=O)NCc3ccc(F)cc3)C2)CC1 (stereo unspecified)	4%	-3%	-2	u	-4
COc1ccccc1OCCn1ccnc1	-3%	u	-1	-8%	11
COc1ccc2c(c1)C1=NN(/C(C)=C\C(C)=O)C(c3ccccc3)C1CC2 (stereo unspecified)	3%	u	26*	-16%	71*
O=C1CCC(=O)N1CCCCCc1nc(-c2ccccc2)no1	-4%	0%	41*	-15%	64
CC(C)(C)C(=O)Nc1nnc(SCc2ccc(F)cc2)s1	6%	1%	22*	0%	42
CC(C)Sc1ccc(C(=O)Nc2ccc(F)cc2F)cn1	-15%	-2%	48*	-6%	50*
O=C(Nc1ccc2c(c1)OCCO2)c1cc(F)c(F)cc1Cl	-3%	-15%	37*	15%	72*
O=C(Cn1cc2c(n1)CCCCC2)N1CCCCC1	-1%	1%	18*	u	38
CC(C)c1ccc(N(C(=O)c2ccc3c(c2)OCO3)C2C=CS(=O)(=O)C2)cc1 (stereo unspecified)	4%	x	-1	-12%	-7
Cn1c(COc2ccc(F)cc2)nc2ccccc21	-18%	-11%	43*	-35%	68*
COc1ccccc1N1CCN(C(=O)c2cc(-c3ccccc3O)on2)CC1	0%	8%	1	-5%	2
COc1cccc(C(=O)NNC(=O)c2ccccc2)c1	1%	-3%	43*	u	69*
O=C(Nc1ccc2oc(-c3ccc(Cl)c(Cl)c3)nc2c1)c1ncn[nH]1	7%	12%	27*	11%	66
Cc1ccc2c(c1)sc1nc(=O)n(-c3ccccc3)c(=O)n12	-1%	2%	45*	1%	93*
SMILES	LmPK inhibitor	Giardia FBPA inh	Cycloheximide cs	NS1 function inh	Shiga inhibitor
CC(=O)Nc1ccc(NC(=O)C/C(C)=N/NC(=O)C(=O)Nc2ccc(C)c(Cl)c2)cc1	-1%	-2%	0	3%	2
COc1cccc(C(=O)Nc2ccc3nc(N4CCN(c5ncccn5)CC4)cc(C)c3c2)c1OC	-3%	-5%	14*	-23%	-2
Cc1cc(C)c2nc(N3CCC(C(=O)NCCCN4CCCC4=O)CC3)sc2c1	1%	11%	-1	-11%	-10
Cc1ccccc1Nc1nnc(-c2ccc(C(=O)NCCO)cc2)c2ccccc12	0%	15%	5	-1%	3
NC(N)=N/N=C\c1ccc(O)c(C(=O)O)c1	x	x	x	-1%	x
CN[C@H](Cc1ccccc1)c1cccc(OC)c1O	x	x	x	0%	x
CC(Sc1cnccn1)C(=O)O (stereo unspecified)	-1%	2%	-1	-1%	-8

Compound activity: PubChem, National Center for Advancing Translational Sciences (NCATS)
